Screening data: PubChem BioAssay, National Center for Advancing Translational Sciences (NCATS)
Most compounds without a hit are left out; they make up all but 1.8% or so of the library.
Tb PFK inh-1: qHTS Assay to Find Inhibitors of T. brucei phosphofructokinase | ATP-dependent 6-phosphofructokinase (Trypanosoma brucei brucei), O15648 | T. brucei PFK, ADP-Glo luminescence | Potency, µM (highest dose often 57.5 µM), without a hit: at the top dose activity, negative = inhibition, usual class: inhibitors | actives 0.17% (n = 330,000) | AID 485367, 2010;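 also: 0% = uninhibited 1x PFK enzyme wells and -100% = no-enzyme wells; nearly all actives have a fitted effect of over 60% in size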
Target sequence (O15648 whole entry, looked up): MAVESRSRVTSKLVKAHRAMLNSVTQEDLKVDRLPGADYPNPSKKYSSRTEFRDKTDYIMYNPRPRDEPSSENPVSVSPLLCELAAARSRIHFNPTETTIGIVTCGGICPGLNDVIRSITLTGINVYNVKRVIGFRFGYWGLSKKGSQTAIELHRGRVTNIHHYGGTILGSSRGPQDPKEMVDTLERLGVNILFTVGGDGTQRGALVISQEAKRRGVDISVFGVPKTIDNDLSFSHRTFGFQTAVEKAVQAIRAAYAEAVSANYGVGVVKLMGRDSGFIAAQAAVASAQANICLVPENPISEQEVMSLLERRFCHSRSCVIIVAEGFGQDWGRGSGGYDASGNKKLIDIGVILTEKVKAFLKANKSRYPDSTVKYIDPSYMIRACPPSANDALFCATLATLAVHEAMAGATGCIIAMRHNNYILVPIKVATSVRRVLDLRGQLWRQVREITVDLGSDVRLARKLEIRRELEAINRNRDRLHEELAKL
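ADP-Glo luminescence quantified ADP after 45 min at room temperature, with 1.25 nM T. brucei PFK, 0.1 mM ATP and 0.5 mM fructose-6-phosphate in pH 8.0 TEA buffer. qHTS titrations up to 57 µM; curves classified by quality.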
GLP1R ag: qHTS of GLP-1 Receptor Agonists. Glucagon-like peptide 1 receptor (Homo sapiens), P43220. HEK293 GLP-1R CRE-luciferase, luminescence, 4-6 h; cells express a hypersensitive GLP-1R form. Potency, µM (titrated, usually from 45.6 µM), inactives show top-dose activation, hits mostly activators. actives 0.007% (n = 380,000). AID 624172, 2012; also: % of control where 0% means no effect
Pin1 inhibitor: qHTS Assay to Find Inhibitors of Pin1 | Peptidyl-prolyl cis-trans isomerase NIMA-interacting 1 (Homo sapiens), Q13526 | Pin1 FP peptide displacement, HiFluor488, 10 min | Potency, µM (titrated, usually from 115 µM), without a hit: at the highest dose activity, negative = inhibition, usual class: inhibitors | actives 0.009% (n = 390,000) | AID 504891, 2011; active = well fitted inhibition curve with a large enough effect in the polarisation, with a control signal flat, not every such curve was filed as active; inconclusive = small, poorly fitted or top-dose-only effect, or effect the other way, or a change in a side signal; inactive = no such curve, though single readings can be large or run the other way; the % refers to the polarisation; also: % is scaled to controls: 0 for no effect and ±100 for the full control effect
Target sequence (Q13526 whole entry, looked up): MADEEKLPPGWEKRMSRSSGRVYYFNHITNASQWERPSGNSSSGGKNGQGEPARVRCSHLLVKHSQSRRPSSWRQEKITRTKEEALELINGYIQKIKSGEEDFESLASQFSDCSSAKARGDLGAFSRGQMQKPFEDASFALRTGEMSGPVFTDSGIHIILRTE
Tb PGK inh: qHTS Assay to Find Inhibitors of Phosphoglycerate Kinase | actives 0.043% (n = 380,000) | AID 602233, 2012 | Potency, µM (top dose mostly 57.5 µM), inactives show at the highest dose activity change, negative = inhibition, hits mostly inhibitors | PGK/GAPDH coupled, Kinase-Glo luminescence, 60 min; also: % is scaled to controls: 0 for no effect and ±100 for the full control effect; nearly all actives have a fitted effect of over 60% in size
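Recombinant glycosomal PGK reaction used 1,3-bisphosphoglycerate generated in-well by GAPDH (100nM final) in 100mM TEA pH 7.6, 5mM MgCl2, 0.01% Tween-20. After 60 minutes at room temperature, ATP was read by Kinase-Glo Plus luminescence end-point.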
GLP1R inv ag: qHTS of GLP-1 Receptor Inverse Agonists (Inhibition Mode); Potency, µM (top dose mostly 38.3 µM), for the others: at the highest dose activity change, negative = inhibition, most hits filed as inhibitors; HEK293 GLP-1R CRE-luciferase, luminescence, 24 h; GLP-1R form is constitutively active; actives 1.6% (n = 410,000); also: % is scaled to controls: 0 for no effect and ±100 for the full control effect; nearly all actives have a fitted effect of over 55% in size
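GLP-1R inverse agonism mode: basal reporter luminescence in engineered HEK293 cells measured after one day of compound exposure at 37 deg C, with a 12 min room-temperature detection step.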
HEK293 tox: qHTS of GLP-1 Receptor Inverse Agonists: Cytotox Screen. HEK293 cAMP-luciferase reporter cells, luminescence, 24 h. Potency, µM (highest dose often 38.3 µM), for the others: at the highest dose activity change, negative = inhibition, most hits filed as inhibitors. actives 0.13% (n = 410,000). AID 624418, 2012;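 also: loss of luciferase light is scored as toxicity; % is scaled to controls: 0 for no effect and ±100 for the full control effect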
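A 23 nL compound transfer followed 12 hours of cell culture at 37 deg C; exposure then lasted 24 hr. Luciferase assay detection reagent was dispensed and plates read for luminescence after a 12 min room-temperature wait.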
TbPFK ATP: Tb PFK orthogonal confirmatory assay using ATP depletion (Kinase-Glo Plus) as an alternative measure of Tb PFK activity: Hit Validation; shares compounds with Tb PFK inh-1; Tb PFK enzyme, ATP depletion, Kinase-Glo Plus luminescence; Potency, µM (doses to about 57.5 µM), for the others: top-dose inhibition; actives 47% (n = 1,100); AID 504636, 2011; calls by dose curve; also: nearly all actives have a fitted effect of over 60% in size
Tb PFK inh-2: Inhibitors of T. brucei phosphofructokinase: Hit Validation | shares compounds with Tb PFK inh-1 | purified T. brucei PFK, ADP-Glo luminescence, 45 min | Potency, µM (titrated, usually from 57.5 µM), for inactives: at the top dose activity change, negative = inhibition, actives largely listed as inhibitors | actives 41% (n = 1,100) | AID 504637, 2011;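 also: plate controls were full PFK enzyme control for no effect and no enzyme control for full effect; nearly all actives have a fitted effect of over 60% in size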
* = called active by the depositor; i = inactive; ? = inconclusive; · = no result shown; [ ] = dose if it differs, or a comment. Unless noted, calls follow the shape of the dose curve; as a rule, active = well fitted curve in the direction sought with a large enough effect; inconclusive = small, poorly fitted or top-dose-only effect, or another doubt; inactive = no such curve, though single readings can be large; an effect the other way counts as inactive or inconclusive. Potency is read from the fitted curve at half-maximal effect.

SMILES	Tb PFK inh-1	GLP1R ag	Pin1 inhibitor	Tb PGK inh	GLP1R inv ag	HEK293 tox	TbPFK ATP	Tb PFK inh-2
O=[N+]([O-])c1ccc(Cc2ccccn2)cc1	?	2.6%	-3.5%	0.3%	16.5%	-3.4%	?	?
C[C@@H]1CN([C@H](C)CO)C(=O)c2cc(NC(=O)Nc3ccc(C(F)(F)F)cc3)ccc2O[C@H]1CN(C)S(=O)(=O)c1cccs1	-1.7%	-3.6%	36.0%	9.6%	?	?	·	·
CN1CCN(S(=O)(=O)c2ccc(Cl)nc2)CC1	4.2%	0.5%	-1.8%	-2.7%	15.4%	-0.3%	·	·
Cn1cccc1/C=C1/SC(=S)N(CC(=O)O)C1=O	?	-2.0%	?	-1.5%	-0.6%	-28.4%	-27.7%	?
Cc1cccc(NC(=O)COc2ccc(/C=N\n3cnnc3)cc2)c1	?	1.8%	-1.4%	-9.6%	18.8%	-4.4%	?	-18.4%
Cn1cc(/C=N/NC(N)=S)c2ccccc21	0.0%	11.8%	1.2%	4.0%	?	?	·	·
COc1ccc(CNCCc2c[nH]c3ccccc23)c(OC)c1OC	1.2%	4.9%	-0.1%	13.8%	?	-14.8%	·	·
CCSS(=O)(=O)c1cccc2cccnc12	21.3µM*	4.8%	-0.8%	5.8%	?	?	8.49µM*	19µM*
O=C(CN1CC(c2ccccc2)CC1=O)Nc1cccc(F)c1 (stereo not drawn)	-10.2%	-4.4%	-2.0%	4.7%	16.9%	3.6%	·	·
Cc1cc(Br)ccc1N=C1NC(=O)CS1	?	5.1%	0.4%	i	12.4%	-10.8%	?	-23.3%
CCCN1CCc2c(sc(NC(=O)Cc3ccc(F)cc3)c2C(N)=O)C1	-1.1%	1.2%	-1.9%	-0.3%	-13.7%	35.5%	·	·
Cc1cc(OCC(=O)Nc2ccc(S(=O)(=O)N3CCN(C)CC3)cc2)ccc1Cl	26.9µM*	-3.1%	-11.7%	-11.1%	?	-7.1%	?	?
O=C(NCCCN1CCOCC1)c1sc2cc([N+](=O)[O-])ccc2c1Cl	10.7µM*	4.9%	-8.2%	2.8%	-1.9%	7.8%	3.38µM*	4.26µM*
Oc1ccc2c3c1O[C@H]1[C@@H](O)C=CC4[C@@H](C2)NCC[C@@]341 (stereo partly drawn)	·	4.1%	·	·	·	·	·	·
O=C(N/N=C\C=C\c1ccco1)C1COc2ccccc2O1 (stereo not drawn)	23.9µM*	11.7%	0.2%	-5.6%	?	?	21.3µM*	?
Cc1ccc(C)c(S(=O)(=O)c2nnn3c2nc(N2CCN(C)CC2)c2sccc23)c1	·	·	0.3%	i	35.3%	-5.0%	·	·
O=C(Cc1cccc(C(F)(F)F)c1)Nc1ccc(S(=O)(=O)N2CCCC2)cc1	?	-2.1%	5.8%	-9.0%	?	-22.7%	?	?
Cc1ccc(C2=NCC(=O)Nc3ccc(Br)cc32)cc1	0.2%	0.5%	-5.6%	-2.4%	-8.5%	4.1%	·	·
COc1cc(/C=N/n2cnnc2)ccc1OC(=O)N(C)C	-1.1%	1.2%	6.0%	-3.3%	-0.3%	-6.9%	·	·
COc1ccc(N2CCN(C(=O)CSc3nnc(CNc4ccccc4)o3)CC2)cc1	?	3.4%	-2.7%	-6.0%	?	0.2%	19µM*	30.1µM*
O=c1c2ccccc2sn1-c1cc(S(=O)(=O)N2CCOCC2)ccc1N1CCOCC1	13.5µM*	-2.9%	-3.9%	5.0%	16.6%	3.9%	?	21.3µM*
O=c1cc(-c2ccccc2)oc2cc(O)c(O)c(O)c12	7.57µM*	1.9%	?	-14.0%	20.8%	1.5%	2.69µM*	5.36µM*
COc1nccnc1NS(=O)(=O)c1ccc(NCc2cc(Br)ccc2O)cc1	?	11.8%	?	-11.1%	18.3%	-1.7%	?	-18.1%
Oc1ccc2c3c1OC1C(O)C=CC4[C@@H](C2)NCC[C@]314 (stereo partly drawn)	·	-1.6%[96 µM]	·	·	·	·	·	·
COc1cccc(C(=O)C2CCCN(Cc3ccccn3)C2)c1 (stereo not drawn)	1.5%	4.7%	2.3%	i	?	?	·	·
SMILES	Tb PFK inh-1	GLP1R ag	Pin1 inhibitor	Tb PGK inh	GLP1R inv ag	HEK293 tox	TbPFK ATP	Tb PFK inh-2
Cc1ccc(NC(=S)Nc2ccc(Cl)c(Cl)c2)c(OC(F)F)c1	5.36µM*	-9.2%	3.3%	i	-0.7%	?	?	?
O=C1N(c2ccc(Cl)c(Cl)c2)CN(Cc2ccccc2)CN1n1cnnc1	26.9µM*	2.8%	-8.4%	-6.2%	-2.8%	11.7%	?	-16.4%
CC1CCc2c(sc3nc(CSc4n[nH]c(N)n4)[nH]c(=O)c23)C1 (stereo not drawn)	-1.1%	4.3%	8.6%	i	158.6%	-8.3%	·	·
CCCCN(CC)Cc1c(C)[nH]c2c(ccc3ccccc32)c1=O	-5.6%	-1.1%	2.0%	-0.4%	?	?	·	·
CCCc1cc(N2CCN(c3cccc(C)c3C)CC2)n2cnnc2n1	·	·	?	-1.1%	0.9%	15.1%	·	·
CCOC(=O)COc1ccc2c(c1)c(C(C)=O)c(C)n2Cc1ccccc1	-5.1%	12.3%	-1.8%	-9.4%	-2.1%[0.307 µM]	-0.2%[0.307 µM]	·	·
Cc1cc(C)c2oc(C(=O)Nc3ccc(S(=O)(=O)Nc4nccs4)cc3)cc(=O)c2c1	?	-0.3%	157.4%	3.2%	36.8%	-15.4%	-29.5%	?
